Screening data as filed in PubChem.
dFosB activator – activators of delta FosB homodimer, primary screen, biochemical, fluorescence polarization, TAMRA-CDK5 oligo, single point | Protein FosB (Mus musculus), P13346 | purified delta FosB; percent of positive-control signal above neutral wells | activation, % at 25 µM | 340,000 tested, 0.99% active | AID 493131, 2011;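 active = mean activation above about 17%, with every replicate also reaching it, limit read from the data, passing the limit was not always enough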
Target sequence (P13346 whole entry, looked up): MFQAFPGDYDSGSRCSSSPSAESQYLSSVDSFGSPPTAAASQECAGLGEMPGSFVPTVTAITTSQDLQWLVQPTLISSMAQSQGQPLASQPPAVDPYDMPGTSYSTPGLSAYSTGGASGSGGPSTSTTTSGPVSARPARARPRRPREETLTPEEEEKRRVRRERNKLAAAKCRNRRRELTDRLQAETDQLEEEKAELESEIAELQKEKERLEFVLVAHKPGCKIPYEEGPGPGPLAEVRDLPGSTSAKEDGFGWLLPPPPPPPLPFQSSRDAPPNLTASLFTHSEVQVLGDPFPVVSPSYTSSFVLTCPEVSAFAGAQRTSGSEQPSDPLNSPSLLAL
A1 inh – caspase 3/7 activation in MEF A1-2A-BIM cells, primary screen, A1 inhibitor project, cell-based, luminescence, HTS. Caspase-Glo 3/7 luminescence, 3 h; percent of clofoctol response, vehicle zero. 330,000 tested, 0.066% active. caspase activation, % (no concentration beside the values);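 active = over half of replicate activation scores above 10%, or exactly half above 10 with the replicate mean above 10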
INS-1E GSIS act – GLuc luminescence reporter in INS-1E cells, primary screen for activators of glucose-dependent secretion of insulin. INS-1E GLuc reporter insulin secretion, 2-3 h. 370,000 tested, 0.61% active. activation, % at 16.6 µM. AID 743287, 2014;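 active = lowest replicate activation of at least 40%, so every replicate reaches that level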;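 note: 0% = median of neutral control wells and 100% = median of IBMX positive control wells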
Neddyl block – inhibitors of cullin neddylation, primary screen, biochemical, TR-FRET, uHTS, NAE and Ubc12; NEDD8-conjugating enzyme Ubc12 (Homo sapiens) + NEDD8-activating enzyme E1 regulatory …; inhibition, % at 25 µM; 360,000 tested, 0.58% active; in the data active = inhibition above about 36%
Vif inh – HIV Vif self-association inhibitors, primary screen, imaging, HEK293T, single point. AID 602346, 2012. 340,000 tested, 0.35% active. inhibition, % at 7.49 µM. HEK293T cells, Vif self-association by quenched fluorescence, 24 h; in the data active = inhibition above about 50%, passing the limit was not always enough
Neddyl conf – blockade of NEDD8 conjugation to cullin – biochemical, TR-FRET, single concentration, confirmation; calls only at 25 µM; AID 652217, 2013; TR-FRET cullin neddylation biochemical assay; 1,800 tested, 13% active; shares compounds with Neddyl block; in the data active = inhibition above about 40%;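 note: neddylation substrate is the cullin 1 ring ligase complex with SKP2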
Active calls of the source: *; i = inactive; . = no result given; + = active, no number. A selection: hits, their analogues and other compounds. The true share with any hit is near 1.9%.

SMILES | dFosB activator | A1 inh | INS-1E GSIS act | Neddyl block | Vif inh | Neddyl conf
O=C(C[C@@H]1CC[C@@H]2[C@H](COC[C@H](O)CN2Cc2cc(F)cc(F)c2)O1)Nc1nccs1 | . | . | -5.8 | . | . | .
CCOc1ccc(/C=C2/SC(=S)N(CCC(=O)Nc3ccc(C(=O)O)cc3)C2=O)cc1 | 47.9* | -0.3 | -1.4 | -6.7 | 0.8 | .
CSc1nc(N)c2c3c(sc2n1)CN(C)CC3 | -12.2 | 0.2 | 3.6 | 41.2* | 5.1 | i
CCCCN(C)C1=Nc2cccc3cccc1c23 | -7.3 | 1.2 | . | 39.2* | 0.8 | i
COc1cc(/C=C/C(=O)OC(C)C(=O)NC2CCCCC2C)cc(Cl)c1OC (stereo not drawn) | -1.0 | -0.3 | -0.2 | 40.1* | 7.4 | i
Cc1cccc(OCc2nnc(SCC(=O)N3CCCC3)o2)c1 | -0.5 | -0.5 | -0.6 | -4.7 | -4.0 | .
Cc1cccn2c(=O)c(C=Nc3ccccc3)c(NCCO)nc12 | -7.5 | 0.9 | 18.9 | 45.8* | 26.7 | i
Cc1nc2ccccc2c(=O)n1CCCN1CCOCC1 | -2.1 | -0.2 | 40.3* | 43.3* | 8.2 | i
c1ccc(-c2nc3ccccc3o2)nc1 | -3.0 | -5.0 | . | 27.3 | 17.9 | .
CN(C)CCN(C(=O)c1ccc2ccccc2c1)c1nc2c(F)cccc2s1 | -8.3 | -0.9 | 36.6 | -12.7 | 2.1 | .
CS(=O)(=O)N1[C@@H]2Cn3c(ccc(-c4ccc(F)cc4)c3=O)[C@H]1[C@@H](C(=O)N1CCOCC1)[C@@H]2CO | . | . | 2.2 | . | . | .
COc1ccc2cc3cc(C(=O)N4CCN(C5CCCCC5)CC4)oc3nc2c1 | -11.3 | 0.9 | . | . | -2.1 | .
CC(=O)N1CCCC(C(=O)c2ccc3c4c(cccc24)CC3)C1 (stereo not drawn) | -7.7 | -0.1 | -21.2 | . | 2.8 | .
CC1CCN(S(=O)(=O)c2ccc3c(c2)C(=NO)c2cc(S(=O)(=O)N4CCC(C)CC4)ccc2-3)CC1 | -9.6 | 2.1 | . | 39.0* | -19.6 | i
COc1ccc2oc(C(=O)OCC(=O)N(C)c3ccccc3)c(C)c2c1 | -13.4 | 0.2 | 1.7 | 54.6* | 2.9 | .
COc1ccc2oc(C(=O)OCC(=O)NCc3ccc(OC)c(OC)c3)c(C)c2c1 | 9.5 | . | 7.0 | 43.2* | -4.1 | i
CC(=O)N(C)C[C@H]1OCc2ccccc2-c2ccccc2C(=O)N([C@H](C)CO)C[C@@H]1C | . | . | 7.2 | . | . | .
CCOC(=O)C(=CNc1ccc(NC2=NCC(C)S2)cc1)C(=O)OCC (stereo not drawn) | -0.6 | 0.4 | . | 44.9* | -0.3 | i
Cc1cc(C)nc(NCc2ccc(Cl)cc2)n1 | 2.2 | 0.0 | -2.8 | 4.8 | 0.1 | .
C[C@H]1CN([C@@H](C)CO)C(=O)c2cccc(NC(=O)C3CCOCC3)c2O[C@H]1CN(C)S(=O)(=O)c1ccc(F)cc1 | . | . | 18.1 | . | . | .
NC(=O)c1nsc(C(=O)N(CCc2ccccc2)C(C(=O)NC2CCCC2)c2ccco2)c1N (stereo not drawn) | 5.5 | 0.1 | -24.4 | 50.4* | -8.8 | i
CCN(CC)C(=O)COc1c(-c2ccco2)oc2ccccc2c1=O | -4.7 | 0.2 | -14.7 | 33.0 | -2.1 | .
C=CCN1CN(S(=O)(=O)c2cccs2)c2nc3ccccc3nc21 | -1.8 | 0.8 | 23.9 | 10.8 | -8.3 | .
CC(=O)N1[C@@H]2c3ccc(C4=CCCC4)c(=O)n3C[C@@H]2[C@@H](CO)[C@@H]1C(=O)N1CCCCC1 | . | . | 4.6 | . | . | .
Cc1nc(C(=O)N/N=C/c2[nH]ncc2Br)cs1 | -7.2 | -3.2 | 11.7 | 42.1* | -3.4 | i
SMILES | dFosB activator | A1 inh | INS-1E GSIS act | Neddyl block | Vif inh | Neddyl conf
Cc1noc(C)c1NC(=O)Nc1ccc2c(c1)C(=O)N([C@@H](C)CO)C[C@H](C)[C@@H](CN(C)Cc1ccncc1)OCCCC[C@H](C)O2 | . | . | 38.0 | . | . | .
COc1ccc(OC)c(NC(=O)CCNC(=O)Cn2ccc3ccccc3c2=O)c1 | 3.9 | 0.6 | 10.7 | -6.1 | -13.1 | .
C[C@@H]1CN([C@@H](C)CO)C(=O)c2cccc(NS(=O)(=O)c3ccccc3)c2O[C@@H]1CN(C)C(=O)Nc1cccc2ccccc12 | . | . | -7.8 | . | . | .
Cc1[nH]c2ccccc2c1/C=N/NC(=O)c1cc(-c2cccs2)[nH]n1 | -7.2 | -0.1 | 7.3 | 44.5* | 2.1 | i
COc1ccccc1-n1c(-c2ccc(NS(C)(=O)=O)cc2)n[nH]c1=S | 0.1 | 0.4 | 18.9 | 41.4* | 4.1 | i
COCCNC(=O)/C(C#N)=C/c1c(N2CCN(c3ccccc3)CC2)nc2c(C)cccn2c1=O | -12.8 | 0.3 | 20.6 | 58.4* | -5.4 | i
Cc1cc(C(=O)Nc2c(C)cccc2C)n(-c2ccccc2)n1 | 0.6 | 0.0 | 7.8 | -6.4 | -0.9 | .
Cc1ccccc1Nc1c(-c2cccnc2)nc2ccccn12 | -11.6 | 0.6 | 25.9 | 39.4* | -5.4 | i
CC(/C=C1\SC(=S)N(CCC(=O)Nc2ccc(O)cc2)C1=O)=C\c1ccccc1 | 23.4* | 0.2 | -9.0 | -11.5 | -15.9 | .
COc1ccc2cc3cc(C(=O)NCCN4CCc5ccccc5C4)sc3nc2c1 | -17.9 | -1.3 | 2.2 | 50.3* | 4.8 | i
O=c1oc2ccccc2cc1-c1cn2cccnc2n1 | -3.1 | -5.5 | . | 43.4* | -5.1 | +
COc1ccc2ccc(=O)oc2c1CC=C(C)C | -8.7 | -0.5 | 62.4* | -2.6 | -3.6 | .
COc1ccc(-c2cc(NCc3ccccn3)n3ncnc3n2)cc1 | -22.0 | 0.7 | . | 37.4* | . | i
CC(C)NC(=O)N1CC2(C1)[C@@H](c1ccccc1)[C@H](CO)N2C(=O)C1CCCCC1 | . | . | 3.8 | . | . | .
CC(C)n1ncc2c(C(=O)NCCOc3ccccc3F)cc(C3CC3)nc21 | -10.9 | -1.1 | . | 43.6* | 2.9 | i
Cc1ccc(-c2n[nH]c(=S)n2/N=C/C=C/c2ccccc2[N+](=O)[O-])cc1 | -6.1 | 0.2 | . | -14.8 | . | .
O=C(Nc1ccc2c(c1)[C@H]1C[C@H](CC(=O)N3CCOCC3)O[C@H](CO)[C@H]1O2)NC1CCCCC1 | . | . | -1.7 | . | . | .
O=S(=O)(c1ccc2c(c1)C(=NO)c1cc(S(=O)(=O)N3CCCCC3)ccc1-2)N1CCCCC1 | -5.9 | 0.6 | . | . | -37.5 | .
COc1cccc(Cn2nnc(C(=O)Nc3cc(Cl)ccc3OC)c2N)c1 | 2.2 | 1.0 | 1.3 | 23.3 | -8.6 | .
CCOc1ccc(-n2c(O)c(/C=N/NC(=O)C3COc4ccccc4O3)c3ccccc3c2=O)cc1 (stereo not drawn) | -6.8 | 0.3 | -24.1 | 41.6* | 0.2 | i
Oc1ccc2c(c1)oc1cc(O)ccc12 | -1.4 | 0.8 | . | 41.4* | . | i
